According to article PMC5540273 (PLoS ONE, 2017):

Experiments:
Settings in all cases: concentration: 1 μM, replicates: in singlicate; n = 1
CDK3 = test system: CDK3
CDK4-cyclinD1 = test system: CDK4-cyclinD1
CDK4-cyclinD3 = test system: CDK4-cyclinD3
CDK4 = test system: CDK4
CDK5 = test system: CDK5
CDK7 = test system: CDK7
CDK8 = test system: CDK8
CDK9 = test system: CDK9
CDKL1 = test system: CDKL1
CDKL2 = test system: CDKL2
CDKL3 = test system: CDKL3
CDKL5 = test system: CDKL5
CHEK1 = test system: CHEK1
CHEK2 = test system: CHEK2
CIT = test system: CIT
CLK1 = test system: CLK1
CLK2 = test system: CLK2
CLK3 = test system: CLK3
CLK4 = test system: CLK4
CSF1R-autoinhibited = test system: CSF1R-autoinhibited
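Also: KINOMEscan kinase panel screen.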

Row | Compound | %Inh (CDK3) [%] | %Inh (CDK4-cyclinD1) [%] | %Inh (CDK4-cyclinD3) [%] | %Inh (CDK4) [%] | %Inh (CDK5) [%] | %Inh (CDK7) [%] | %Inh (CDK8) [%] | %Inh (CDK9) [%] | %Inh (CDKL1) [%] | %Inh (CDKL2) [%] | %Inh (CDKL3) [%] | %Inh (CDKL5) [%] | %Inh (CHEK1) [%] | %Inh (CHEK2) [%] | %Inh (CIT) [%] | %Inh (CLK1) [%] | %Inh (CLK2) [%] | %Inh (CLK3) [%] | %Inh (CLK4) [%] | %Inh (CSF1R-autoinhibited) [%]
1 | Cc1ccc(-c2ccc3c(ccc4sc5c(c43)NC[C@@H](C)N=C5N(C)C)n2)cn1 | 0 | 0 | 0 | 0 | 0 | 6 | 0 | 0 | 0 | 0 | 0 | 0 | 0 | 1 | 0 | 0 | 0 | 0 | 0 | 14
2 | COc1cc2nccc(Nc3ccc(OCc4ccc(NC(C)=O)cc4)cc3)c2cc1OC.Cl [GW440135] | 4 | 37 | 0 | 34 | 0 | 0 | 36 | 0 | 1 | 0 | 20 | 0 | 0 | 0 | 0 | 8 | 0 | 10 | 0 | 25
3 | Nc1ncnc2c1ncn2-c1ccc(Cl)cc1 [AH2635] | 0 | 0 | 0 | 42 | 0 | 0 | 33 | 0 | 0 | 6 | 0 | 0 | 0 | 0 | 26 | 28 | 19 | 0 | 3 | 0
4 | COc1cc(Nc2nccc(N3CCC(NC(=O)C4COc5ccccc5O4)C3)n2)cc(OC)c1OC (centres unmarked) [GSK1379761] | 0 | 52 | 0 | 70 | 0 | 57 | 57 | 0 | 11 | 11 | 0 | 0 | 0 | 29 | 33 | 3 | 0 | 0 | 0 | 58
5 | O=c1cc(N2CCOCC2)nc2n(Cc3ccc(F)c(Cl)c3)ccn12 [GSK2297099] | 6 | 0 | 20 | 0 | 0 | 0 | 10 | 7 | 10 | 8 | 0 | 10 | 4 | 0 | 4 | 63 | 45 | 26 | 45 | 0
6 | CCc1ccc(-c2ccc3c(c2)-c2nn(C)cc2S(=O)(=O)N3C)cc1 | 0 | 14 | 0 | 0 | 12 | 0 | 0 | 0 | 9 | 19 | 0 | 0 | 0 | 0 | 0 | 0 | 13 | 0 | 0 | 2
7 | COc1cccc(C2=C(N(C)c3ccccc3)C(=O)NC2=O)c1 [SB-334865] | 12 | 2 | 8 | 0 | 0 | 0 | 6 | 39 | 0 | 23 | 0 | 0 | 0 | 0 | 6 | 15 | 0 | 0 | 13 | 0
8 | OCCCNc1nccc(-c2c(-c3cccc(C(F)(F)F)c3)nn3cc(C(F)(F)F)ccc23)n1 [GW630813] | 1 | 0 | 0 | 29 | 0 | 0 | 15 | 0 | 0 | 7 | 0 | 11 | 0 | 1 | 0 | 9 | 0 | 0 | 16 | 32
9 | Cc1c(Cn2c(C)nn3c(=O)cc(N4CCO[C@H](C)C4)nc23)cccc1C(F)(F)F [GSK2373690] | 18 | 0 | 0 | 0 | 0 | 0 | 13 | 0 | 3 | 24 | 0 | 7 | 2 | 0 | 1 | 27 | 16 | 23 | 32 | 0
10 | CN1C(=O)C(Nc2cc(Cl)c(O)c(Cl)c2)=C(c2ccc(Cl)cc2)C1=O [SB-404321] | 0 | 0 | 0 | 23 | 4 | 0 | 41 | 0 | 0 | 7 | 0 | 0 | 0 | 0 | 38 | 22 | 0 | 0 | 0 | 0
11 | COc1ccc(CNC(=O)NC2CCN(c3ccnc(Nc4ccc(F)cc4)n3)C2)cc1 (centres unmarked) [GSK1379706] | 20 | 52 | 0 | 49 | 0 | 4 | 60 | 5 | 10 | 31 | 0 | 0 | 8 | 48 | 9 | 16 | 0 | 0 | 8 | 50
12 | Cc1cccc(-c2nc(Nc3ccc4c(cnn4C)c3)c3ccccc3n2)n1 [GW876731] | 0 | 0 | 0 | 1 | 0 | 11 | 0 | 0 | 0 | 23 | 12 | 0 | 0 | 0 | 12 | 0 | 10 | 0 | 0 | 0
13 | O=C(Nc1n[nH]c2nc(-c3ccccc3)c(Cl)cc12)C1CC1 [SB-734909] | 0 | 0 | 0 | 9 | 0 | 15 | 3 | 0 | 41 | 35 | 2 | 0 | 0 | 22 | 0 | 0 | 0 | 15 | 0 | 0
14 | COc1cc2ncn(-c3cc(OCCCc4ccccc4)c(C(N)=O)s3)c2cc1OC [GSK205189] | 1 | 0 | 0 | 0 | 0 | 0 | 4 | 0 | 5 | 7 | 0 | 2 | 0 | 0 | 10 | 19 | 0 | 0 | 9 | 0
15 | COc1cc2ncn(-c3cc(OCc4ccc(S(C)(=O)=O)cc4)c(C(N)=O)s3)c2cc1OC [GW869979] | 0 | 14 | 16 | 9 | 0 | 0 | 0 | 0 | 0 | 0 | 0 | 15 | 18 | 0 | 29 | 17 | 1 | 0 | 0 | 5
16 | CCCC(=O)Nc1n[nH]c2ncc(-c3cccc4ccccc34)cc12 [SB-642057] | 51 | 0 | 37 | 0 | 0 | 0 | 7 | 0 | 10 | 0 | 0 | 3 | 0 | 0 | 1 | 30 | 0 | 0 | 8 | 0

Row | Compound | %Inh (CDK3) [%] | %Inh (CDK4-cyclinD1) [%] | %Inh (CDK4-cyclinD3) [%] | %Inh (CDK4) [%] | %Inh (CDK5) [%] | %Inh (CDK7) [%] | %Inh (CDK8) [%] | %Inh (CDK9) [%] | %Inh (CDKL1) [%] | %Inh (CDKL2) [%] | %Inh (CDKL3) [%] | %Inh (CDKL5) [%] | %Inh (CHEK1) [%] | %Inh (CHEK2) [%] | %Inh (CIT) [%] | %Inh (CLK1) [%] | %Inh (CLK2) [%] | %Inh (CLK3) [%] | %Inh (CLK4) [%] | %Inh (CSF1R-autoinhibited) [%]
17 | COc1cccc(-n2cnc3c(N)ncnc32)c1 [SKF-97416] | 17 | 37 | 0 | 31 | 0 | 33 | 0 | 0 | 13 | 8 | 0 | 14 | 0 | 25 | 8 | 6 | 3 | 0 | 0 | 16
18 | CCn1c(-c2ccoc2)nc2cnccc21 [SB-733887] | 23 | 5 | 29 | 0 | 0 | 60 | 33 | 0 | 0 | 16 | 0 | 0 | 17 | 24 | 19 | 26 | 0 | 0 | 3 | 15
19 | Nc1nccc2scc(-c3ccc4c(c3)CCN4C(=O)Cc3ccccc3)c12 [GSK2576924] | 9 | 0 | 0 | 13 | 0 | 7 | 70 | 0 | 7 | 17 | 0 | 0 | 0 | 0 | 46 | 34 | 19 | 0 | 25 | 0
20 | FC(F)(F)c1ccc(-c2ncn(CCCN3CCOCC3)c2-c2ccncc2)cc1 [SB-217780] | 0 | 0 | 1 | 9 | 0 | 9 | 12 | 0 | 13 | 0 | 0 | 16 | 0 | 33 | 0 | 12 | 0 | 0 | 0 | 0
21 | Cc1cccc(-c2cc(-c3c[nH]nc3-c3ccccn3)ccn2)c1 [GW679395] | 9 | 0 | 0 | 0 | 0 | 0 | 4 | 0 | 0 | 14 | 0 | 0 | 0 | 0 | 45 | 18 | 2 | 0 | 6 | 0
22 | CCc1nc(-c2cccc(C)c2)c(-c2ccncc2)s1 | 8 | 6 | 0 | 0 | 3 | 0 | 0 | 7 | 33 | 4 | 7 | 0 | 0 | 16 | 72 | 13 | 6 | 0 | 0 | 0
23 | O=C(NCCNc1ccnc(Nc2ccc(F)cc2)n1)Nc1ccc2c(c1)OCO2 [GSK1379882] | 0 | 0 | 0 | 8 | 0 | 0 | 25 | 7 | 0 | 15 | 0 | 4 | 0 | 18 | 44 | 17 | 13 | 9 | 17 | 13
24 | COc1cc(OC)cc(-c2cc3cnc(N)nc3nc2NC(=O)NC(C)(C)C)c1 | 14 | 0 | 8 | 0 | 0 | 31 | 0 | 0 | 0 | 0 | 2 | 0 | 0 | 10 | 0 | 30 | 0 | 0 | 7 | 0
25 | COc1cccc(C2=C(Nc3cccc(C(=O)O)c3)C(=O)NC2=O)c1 [SB-390770] | 9 | 9 | 0 | 0 | 0 | 0 | 4 | 0 | 0 | 24 | 0 | 0 | 0 | 0 | 39 | 9 | 21 | 0 | 20 | 0
26 | Cc1ccc(Oc2ccc(Nc3ncnc4cc[nH]c34)cc2C)cn1 | 0 | 4 | 0 | 29 | 9 | 40 | 0 | 10 | 1 | 0 | 3 | 3 | 6 | 22 | 57 | 0 | 0 | 0 | 24 | 0
27 | Cc1nn2c(=O)cc(N3CCOCC3)nc2n1Cc1cccc(Cl)c1Cl [GSK2342769] | 16 | 0 | 0 | 0 | 0 | 0 | 0 | 0 | 0 | 19 | 0 | 8 | 26 | 0 | 10 | 20 | 1 | 16 | 22 | 0
28 | O=C(Nc1n[nH]c2nc(-c3ccccc3)c(Br)cc12)C1CC1 [SB-708998] | 0 | 0 | 0 | 10 | 10 | 1 | 0 | 0 | 0 | 30 | 0 | 0 | 15 | 0 | 19 | 17 | 0 | 0 | 21 | 0
29 | O=C1NC(=O)C(c2ccccc2)=C1Nc1cccc(O)c1 [SB-390534] | 6 | 0 | 0 | 0 | 0 | 0 | 0 | 0 | 1 | 11 | 0 | 0 | 0 | 16 | 0 | 40 | 21 | 19 | 10 | 0
30 | Nc1n[nH]c2ncc(-c3ccccc3)cc12 [SB-517081] | 26 | 0 | 5 | 23 | 0 | 0 | 0 | 0 | 8 | 34 | 0 | 0 | 12 | 0 | 29 | 21 | 0 | 0 | 66 | 0
31 | Cc1nnc(-c2ccc(C)c(-c3ccc(C(=O)O)cc3)c2)o1 [GW608005] | 0 | 0 | 0 | 29 | 0 | 0 | 21 | 0 | 0 | 6 | 0 | 0 | 5 | 0 | 32 | 10 | 0 | 0 | 0 | 0
